Molecular target: T1, NL_v2_PPR14 (Artificial Sequence)
T1 chain: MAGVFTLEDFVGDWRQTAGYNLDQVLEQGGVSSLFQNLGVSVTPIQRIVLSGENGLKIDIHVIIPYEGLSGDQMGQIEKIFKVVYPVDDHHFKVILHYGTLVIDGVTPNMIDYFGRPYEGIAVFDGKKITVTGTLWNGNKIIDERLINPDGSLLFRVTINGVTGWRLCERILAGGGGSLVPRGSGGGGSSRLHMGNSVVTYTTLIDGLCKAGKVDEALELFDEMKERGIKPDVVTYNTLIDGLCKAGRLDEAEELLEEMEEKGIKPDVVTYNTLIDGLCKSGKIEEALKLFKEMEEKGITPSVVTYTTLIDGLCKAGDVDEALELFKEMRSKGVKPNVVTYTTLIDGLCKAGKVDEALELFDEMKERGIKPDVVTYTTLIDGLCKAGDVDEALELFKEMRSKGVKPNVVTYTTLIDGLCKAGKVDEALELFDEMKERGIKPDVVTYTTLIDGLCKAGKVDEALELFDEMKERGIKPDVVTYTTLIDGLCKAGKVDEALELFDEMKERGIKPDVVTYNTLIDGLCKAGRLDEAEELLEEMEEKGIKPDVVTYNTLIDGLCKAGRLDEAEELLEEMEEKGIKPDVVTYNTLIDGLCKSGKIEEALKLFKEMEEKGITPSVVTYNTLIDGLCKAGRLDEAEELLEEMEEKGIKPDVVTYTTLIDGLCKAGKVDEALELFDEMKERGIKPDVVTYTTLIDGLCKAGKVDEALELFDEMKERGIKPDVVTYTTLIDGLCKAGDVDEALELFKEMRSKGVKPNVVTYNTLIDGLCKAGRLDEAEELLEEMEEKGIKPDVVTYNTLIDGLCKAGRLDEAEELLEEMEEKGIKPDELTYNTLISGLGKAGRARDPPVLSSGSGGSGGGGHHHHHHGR
Experiment: RPB-ELISA
Conditions: tags: N-terminal luciferase, C-terminal 6xHis; label: 5'-biotin; ssRNA
Description: RNA probes consisting of a designed 30-base sequence containing 18 bases of the target sequence and modified by biotinylation at the 5′ end (RNA_1, RNA_2, RNA_3, RNA_4, and RNA_5, SEQ ID NOS: 61 to 65) were synthesized (Grainer). To a streptavidin-coated plate (Thermo fisher), the 5′-end biotinylated RNA probes were added, reaction was allowed at room temperature for 30 minutes, and the plate was washed with a lysis buffer (20 mM Tris-HCl, pH 7.6, 150 mM NaCl, 5 mM MgCl₂, 0.5% NP-40, 1 mM DTT, 0.1% BSA). For background measurement, wells to which RNA was not added, but 100 μL of the lysis buffer, 1 μL of 100 mM DTT, and 1 μL of 40 unit/4 RNase inhibitor (Takara, 2313A) were added were also prepared. Then, 200 μL of a blocking buffer (20 mM Tris-HCl, pH 7.6, 150 mM NaCl, 5 mM MgCl₂, 0.5% NP-40, 1 mM DTT, 1% BSA) was added, and the plate surface was blocked at room temperature for 30 minutes. Then, 100 μL of E. coli lysate containing luciferase-fused PPR protein having a luminescence level of 1.5×10⁸ LU/μL was added to each well, and the binding reaction was allowed at room temperature for 30 minutes. The well was washed 5 times with 200 μL of a washing buffer (20 mM Tris-HCl, pH 7.6, 150 mM NaCl, 5 mM MgCl₂, 0.5% NP-40, 1 mM DTT). […] The background (luminescence signal value obtained with adding the PPR protein and without adding RNA) was subtracted from the luminescences of the samples to which a solution containing each RNA and PPR protein was added, and the obtained values were used as the binding powers between the PPR protein and RNA.
By using the v2 motif, PPR proteins for 23 kinds of target sequences (T_1 to T_3, and T_5 to T_24, SEQ ID NOS: […]) were prepared (NL_v2_PPR1 to 3, and NL_v2_PPR5 to 24, SEQ ID NOS: 56 to 58 and 70 to 88), and RPB-ELISA was used to analyze bindings of all the combinations. The experimental method was the same as that used in Example 3.

| Sequence | binding signal [log2 luminescence] |
| --- | --- |
| GGUUAGAGAUACAGUGUG | 22 |
